# Test results published in PubChem BioAssay (NCATS).
# Inconclusive results are not listed. A call without a number means that no potency is given here. Values without a mark were called inactive. Active and inactive are the calls of the source. Unless noted, the call rests on the fitted dose curve; in most records, active means well fitted curve in the direction sought with a large enough effect; inconclusive means small, poorly fitted or top-dose-only effect, or another doubt; inactive means no such curve, though single readings can be large; an effect the other way counts as inactive or inconclusive.
# Assays:
# [1] = target: ATP-dependent 6-phosphofructokinase (Trypanosoma brucei brucei) (UniProt O15648); test: qHTS Assay to Find Inhibitors of T. brucei phosphofructokinase: hit validation (AID 492961);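 further: luminescence reports ADP formed as PFK phosphorylates fructose-6-phosphate with ATP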
# ATP-dependent 6-phosphofructokinase (Trypanosoma brucei brucei), sequence (O15648 whole entry, looked up): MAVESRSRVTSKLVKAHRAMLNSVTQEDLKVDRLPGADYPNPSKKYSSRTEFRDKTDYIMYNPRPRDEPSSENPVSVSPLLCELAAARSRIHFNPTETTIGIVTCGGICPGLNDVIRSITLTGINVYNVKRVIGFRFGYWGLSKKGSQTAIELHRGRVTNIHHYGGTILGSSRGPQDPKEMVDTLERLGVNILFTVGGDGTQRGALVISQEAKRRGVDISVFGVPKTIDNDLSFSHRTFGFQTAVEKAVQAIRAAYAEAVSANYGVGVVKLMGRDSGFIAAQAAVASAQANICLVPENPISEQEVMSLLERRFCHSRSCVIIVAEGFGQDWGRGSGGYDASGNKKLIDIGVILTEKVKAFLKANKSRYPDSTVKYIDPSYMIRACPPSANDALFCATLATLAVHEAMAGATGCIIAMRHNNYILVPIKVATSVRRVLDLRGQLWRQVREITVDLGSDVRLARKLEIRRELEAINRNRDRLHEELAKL
# Summary of the method: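 Inhibition of parasite PFK is measured as reduced ADP formation, quantified via luciferase after ATP depletion. Assay used 0.1 mM ATP, 0.5 mM F6P, 1.25 nM enzyme, 45 min incubation.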
# [2] = target: Luciferin 4-monooxygenase (Photinus pyralis) (UniProt P08659); test: Biochemical firefly luciferase enzyme assay for NPC (AID 624030);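 further: purified P. pyralis luciferase at 10 nM with luciferin and ATP substrate; nearly all actives have a fitted effect of over 70% in size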
# Luciferin 4-monooxygenase (Photinus pyralis), sequence (P08659 whole entry, looked up): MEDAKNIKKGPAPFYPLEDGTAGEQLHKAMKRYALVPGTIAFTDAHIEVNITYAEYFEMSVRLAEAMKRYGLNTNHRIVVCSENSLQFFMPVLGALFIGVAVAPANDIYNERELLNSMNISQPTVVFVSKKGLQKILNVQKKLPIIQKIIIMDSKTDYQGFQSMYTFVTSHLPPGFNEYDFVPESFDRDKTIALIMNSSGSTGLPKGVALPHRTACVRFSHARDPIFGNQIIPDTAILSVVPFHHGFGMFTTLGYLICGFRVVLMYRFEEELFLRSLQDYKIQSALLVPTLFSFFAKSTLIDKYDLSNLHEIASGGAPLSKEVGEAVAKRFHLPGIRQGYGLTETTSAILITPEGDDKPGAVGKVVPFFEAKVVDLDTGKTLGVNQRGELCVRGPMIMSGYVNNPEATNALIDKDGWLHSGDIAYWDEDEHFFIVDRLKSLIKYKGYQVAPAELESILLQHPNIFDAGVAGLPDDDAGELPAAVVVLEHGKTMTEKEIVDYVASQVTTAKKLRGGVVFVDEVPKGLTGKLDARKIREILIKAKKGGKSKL
# Summary of the method: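 Purified P. pyralis luciferase at 10 nM in 50 mM Tris Acetate (final), luminescence read within 5 minutes of enzyme addition to compounds. Activity normalised to PTC124 versus DMSO; concentration-response curves classed by r2, magnitude and activity.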
# [3] = S16 Schwann cell PMP22 intronic element beta-lactamase assay (AID 624044; calls by dose curve; further: nearly all actives have a fitted effect of over 15% in size); conditions: S16 rat Schwann cells, PMP22 element beta-lactamase FRET, 24 h; ratio activity, negative = inhibition: at 38.3 µM (top of the series)
# Summary of the method: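 Rat S16 Schwann cells with beta-Lac driven by a PMP22 intronic element, compound-treated 24 h at 37 °C. LiveBLAzer FRET B/G read: 460 nm normalized to potassium clavulanate vs DMSO; 535 nm FRET as viability; concentration-effect curves classified.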
# [4] = qHTS profiling for inhibitors of Plasmodium falciparum proliferation (AID 504749); further: nearly all actives have a fitted effect of over 60% in size; further: potency means the concentration at half of the fitted maximal effect; conditions: P. falciparum in erythrocytes, SYBR Green DNA, 72 h, at 28.7 µM (top of the series)
# Summary of the method: (§1)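 P. falciparum-infected erythrocytes (0.3% parasitemia, 2.5% hematocrit) incubated with compound 72 h at 37 C, 5% CO2. Parasite DNA detected by SYBR Green after lysis, overnight at room temperature; normalised to 0.29 uM artemisinin and DMSO.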
# CP192 = test: as above; conditions: P. falciparum in erythrocytes, SYBR Green DNA, 72 h; series mostly up to 28.7 µM
# Summary of the method: as §1
# CP201 = test: as above; conditions: P. falciparum in erythrocytes, SYBR Green DNA, 72 h; series mostly up to 28.7 µM
# Summary of the method: as §1
# CP211 = test: as above; conditions: P. falciparum in erythrocytes, SYBR Green DNA, 72 h; series mostly up to 28.7 µM
# Summary of the method: as §1
# CP238 = test: as above; conditions: P. falciparum in erythrocytes, SYBR Green DNA, 72 h; series mostly up to 28.7 µM
# Summary of the method: as §1
# CP262 = test: as above; conditions: P. falciparum in erythrocytes, SYBR Green DNA, 72 h; series mostly up to 28.7 µM
# Summary of the method: as §1
# CP269 = test: as above; conditions: P. falciparum in erythrocytes, SYBR Green DNA, 72 h; series mostly up to 28.7 µM
# Summary of the method: as §1
# CP286 = test: as above; conditions: P. falciparum in erythrocytes, SYBR Green DNA, 72 h; series mostly up to 28.7 µM
# Summary of the method: as §1
# CP315 = test: as above; conditions: P. falciparum in erythrocytes, SYBR Green DNA, 72 h; series mostly up to 28.7 µM
# Summary of the method: as §1
# CP325 = test: as above; conditions: P. falciparum in erythrocytes, SYBR Green DNA, 72 h; series mostly up to 28.7 µM
# Summary of the method: as §1
# CP329 = test: as above; conditions: P. falciparum in erythrocytes, SYBR Green DNA, 72 h; series mostly up to 28.7 µM
# Summary of the method: as §1
# DFO2036 = test: as above; conditions: P. falciparum in erythrocytes, SYBR Green DNA, 72 h; series mostly up to 28.7 µM
# Summary of the method: as §1
# Dd2 = test: as above; conditions: P. falciparum in erythrocytes, SYBR Green DNA, 72 h; series mostly up to 28.7 µM
# Summary of the method: as §1
# FAB9 = test: as above; conditions: P. falciparum in erythrocytes, SYBR Green DNA, 72 h; series mostly up to 28.7 µM
# Summary of the method: as §1
# JCK = test: as above; conditions: P. falciparum in erythrocytes, SYBR Green DNA, 72 h; series mostly up to 28.7 µM
# Summary of the method: as §1
# N140 = test: as above; conditions: P. falciparum in erythrocytes, SYBR Green DNA, 72 h; series mostly up to 28.7 µM
# Summary of the method: as §1
# PC49 = test: as above; conditions: P. falciparum in erythrocytes, SYBR Green DNA, 72 h; series mostly up to 28.7 µM
# Summary of the method: as §1
structure (smiles),measurement,setting,value
CC(=O)CC(c1ccccc1)C1C(=O)Oc2ccccc2C1=O (configuration not stated),Potency,[1],inactive
same,Potency,[2],inactive
same,Potency,[3],inactive
same,"activity, negative = inhibition",[4]; parasite line A,13.7%
same,"activity, negative = inhibition",[4]; parasite line B,9.27%
same,Potency,CP192,inactive
same,Potency,CP201,inactive
same,Potency,CP211,inactive
same,Potency,CP238,inactive
same,Potency,CP262,inactive
same,Potency,CP269,inactive
same,Potency,CP286,inactive
same,Potency,CP315,inactive
same,Potency,CP325,inactive
same,Potency,CP329,inactive
same,Potency,DFO2036,inactive
same,Potency,Dd2,inactive
same,Potency,FAB9,inactive
same,Potency,JCK,inactive
same,Potency,N140,inactive
same,Potency,PC49,inactive
CC(CN1CC(=O)NC(=O)C1)N1CC(=O)NC(=O)C1 (configuration not stated),Potency,[1],inactive
same,Potency,[2],inactive
same,Potency,[3],inactive
same,"activity, negative = inhibition",[4]; parasite line A,1.79%
same,"activity, negative = inhibition",[4]; parasite line B,0.945%
same,Potency,CP201,inactive
same,Potency,CP211,inactive
same,Potency,CP238,inactive
same,Potency,CP262,inactive
same,Potency,CP269,inactive
same,Potency,CP286,inactive
same,Potency,CP315,inactive
same,Potency,CP325,inactive
same,Potency,CP329,inactive
same,Potency,DFO2036,inactive
same,Potency,Dd2,inactive
same,Potency,FAB9,inactive
same,Potency,JCK,inactive
same,Potency,N140,inactive
same,Potency,PC49,inactive
CCCSS/C(CCO)=C(/C)N(C=O)Cc1cnc(C)nc1N,Potency,[1],inactive
same,Potency,[2],inactive
same,"activity, negative = inhibition",[4]; parasite line A,-20.8%
same,"activity, negative = inhibition",[4]; parasite line B,-22.2%
same,Potency,CP192,inactive
same,Potency,CP201,inactive
same,Potency,CP211,inactive
same,Potency,CP238,inactive
same,Potency,CP262,inactive
same,Potency,CP269,inactive
same,Potency,CP286,inactive
same,Potency,CP315,inactive
same,Potency,CP325,inactive
same,Potency,CP329,inactive
same,Potency,DFO2036,inactive
same,Potency,Dd2,inactive
same,Potency,FAB9,inactive
same,Potency,JCK,inactive
same,Potency,N140,inactive
same,Potency,PC49,inactive
C[C@@H]1CCN(C(=O)[C@H](CCCNC(=N)N)NS(=O)(=O)c2cccc3c2NC[C@H](C)C3)[C@@H](C(=O)O)C1,Potency,[1],inactive
same,Potency,[2],inactive
same,Potency,[3],inactive
same,"activity, negative = inhibition",[4]; parasite line A,3.79%
same,"activity, negative = inhibition",[4]; parasite line B,10.6%
same,Potency,CP192,inactive
same,Potency,CP201,inactive
same,Potency,CP211,inactive
same,Potency,CP238,inactive
same,Potency,CP262,inactive
same,Potency,CP269,inactive
same,Potency,CP286,inactive
same,Potency,CP325,inactive
same,Potency,CP329,inactive
same,Potency,DFO2036,inactive
same,Potency,Dd2,inactive
same,Potency,FAB9,inactive
same,Potency,JCK,inactive
same,Potency,N140,inactive
same,Potency,PC49,inactive
OC[C@@H](O)C(O[C@@H]1O[C@@H](CO)[C@H](O)[C@H](O)[C@H]1O)[C@H](O)[C@@H](O)CO (some centres not stated),Potency,[1],inactive
same,Potency,[2],inactive
same,Potency,[3],inactive
same,"activity, negative = inhibition",[4]; parasite line A,12%
same,"activity, negative = inhibition",[4]; parasite line B,4.36%
same,Potency,CP192,inactive
same,Potency,CP201,inactive
same,Potency,CP211,inactive
same,Potency,CP238,inactive
same,Potency,CP262,inactive
same,Potency,CP269,inactive
same,Potency,CP286,inactive
same,Potency,CP315,inactive
same,Potency,CP325,inactive
same,Potency,CP329,inactive
same,Potency,DFO2036,inactive
same,Potency,Dd2,inactive
same,Potency,FAB9,inactive
same,Potency,JCK,inactive
same,Potency,N140,inactive
same,Potency,PC49,inactive
CCOC(=O)C(CCc1ccccc1)NC(C)C(=O)N1Cc2cc(OC)c(OC)cc2CC1C(=O)O (configuration not stated),Potency,[1],inactive
same,Potency,[2],inactive
same,Potency,[3],inactive
same,"activity, negative = inhibition",[4]; parasite line A,-6.17%
same,"activity, negative = inhibition",[4]; parasite line B,-28.7%
same,Potency,CP192,inactive
same,Potency,CP201,inactive
same,Potency,CP211,inactive
same,Potency,CP238,inactive
same,Potency,CP262,inactive
same,Potency,CP269,inactive
same,Potency,CP286,inactive
same,Potency,CP315,inactive
same,Potency,CP325,inactive
same,Potency,CP329,inactive
same,Potency,DFO2036,inactive
same,Potency,Dd2,inactive
same,Potency,FAB9,inactive
same,Potency,N140,3.55 µM (active)
same,Potency,PC49,11.2 µM (active)
